From PubChem
The list is not random: actives were taken first. Their share in the collection is about 3.1%.
PREPL inh – inhibitors of human prolyl oligopeptidase-like enzyme PREPL; recombinant PREPL, fluorescence polarization activity-based probe; inhibition, % at 5.96 µM; AID 2751; Q4J6C6; 320,000 compounds, 0.68% hits; in the data active = inhibition above about 43%
MEKK2 mut-MEK5 – signal of MEK5 binding to mutant human MEKK2 PB1 domain; 290,000 compounds, 0.35% hits; percent response, % at 10 µM; AID 1530; bead flow cytometry, Alexa488-MEK5 binding to MEKK2 mutant; in the data active = percent response above about 24%, passing the limit was not always enough
MEKK2 WT-MEK5 – raises or lowers MEK5 binding to wildtype human MEKK2 PB1 domain; Q9Y2U5; bead flow cytometry, Alexa488-MEK5 binding to MEKK2 WT; actives lie on both sides; binding response (% of control), % at 10 µM; 290,000 compounds, 1.1% hits; AID 1531; in the data active = binding response below about 67% or above about 130%; inconclusive = no clear call, values can overlap the other calls; inactive = in between
ATG4B inhibitor – inhibitors of human ATG4B cysteine protease; inhibition, % at 8.33 µM; AID 504462; 340,000 compounds, 0.51% hits; ATG4B cleavage of LC3-PLA2, NBD-HPC fluorescence, 1 h; Q9Y4P1; in the data active = inhibition above about 40%
MEKK3 PB1 HTS – raises or lowers MEK5 binding to the human MEKK3 PB1 domain; Q99759; bead-based flow cytometry, Alexa488-MEK5 binding to MEKK3; actives lie on both sides; 0 = blocked by unlabeled MEK5, 100 = vehicle; binding response (% of control), % at 10 µM; 290,000 compounds, 1.4% hits; AID 1529;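 active = binding response more than 3 SD above or below the average of its plate-row segment, actives on both sides; inconclusive = wells at one plate position flagged as instrument error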;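 also: Alexa488 bead fluorescence after subtracting the streptavidin-only scavenger bead signal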
Target sequence (Q99759 whole entry, looked up, the tested form may be a part): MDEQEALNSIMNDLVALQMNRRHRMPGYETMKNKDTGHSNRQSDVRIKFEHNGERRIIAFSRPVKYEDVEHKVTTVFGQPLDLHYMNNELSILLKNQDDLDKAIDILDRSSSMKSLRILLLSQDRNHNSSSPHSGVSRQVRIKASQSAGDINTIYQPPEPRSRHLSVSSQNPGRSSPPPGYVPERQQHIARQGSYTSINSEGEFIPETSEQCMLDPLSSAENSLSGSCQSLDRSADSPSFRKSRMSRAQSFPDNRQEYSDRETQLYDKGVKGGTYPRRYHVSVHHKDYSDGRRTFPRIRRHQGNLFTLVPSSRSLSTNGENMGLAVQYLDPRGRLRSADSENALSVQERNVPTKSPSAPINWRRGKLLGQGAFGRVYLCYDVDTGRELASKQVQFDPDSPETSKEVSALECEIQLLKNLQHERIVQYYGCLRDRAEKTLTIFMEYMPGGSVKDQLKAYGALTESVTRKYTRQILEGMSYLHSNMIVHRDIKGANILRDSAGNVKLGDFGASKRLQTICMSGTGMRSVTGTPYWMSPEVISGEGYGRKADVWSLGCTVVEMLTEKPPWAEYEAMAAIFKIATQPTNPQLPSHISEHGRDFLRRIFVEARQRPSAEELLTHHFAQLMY
UBC13 polyUb – inhibitors of human UBC13 polyubiquitin chain formation; P61088; TR-FRET; inhibition, % at 20 µM; 330,000 compounds, 0.47% hits; in the data active = inhibition above about 45%, passing the limit was not always enough; inconclusive = no clear call, values can overlap the other calls
MEKK2wt confirm – raises or lowers MEK5 binding to wildtype human MEKK2, retest. shares compounds with MEKK3 PB1 HTS. bead flow cytometry, Alexa488-MEK5 binding to MEKK2 WT; actives lie on both sides. binding response (% of control), % at 10 µM. 5,900 compounds, 2.4% hits. AID 1892; in the data active = binding response below about 16% or above about 210%; inactive = in between
MEKK2mut-MEK5 – signal of MEK5 binding to mutant human MEKK2, retest | shares compounds with MEKK3 PB1 HTS | bead flow cytometry, Alexa488-MEK5 binding to MEKK2 mutant | percent response, % at 10 µM | 5,900 compounds, 2% hits; in the data active = percent response mostly above about 71%, no sharp cut-off; inactive = mostly below about 38%;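 also: higher means compound restores mutant binding toward wildtype level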
MEKK3 confirm – MEKK3-MEK5 PB1 inhibition, single concentration confirmation; shares compounds with MEKK3 PB1 HTS; bead flow cytometry, Alexa488-MEK5 binding to MEKK3; hits give low values; binding response (% of control), % at 10 µM; 5,900 compounds, 1.8% hits; AID 1894;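 active = binding response below 72% of control, or above a set upper limit, though filed actives all read lower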;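 also: lower values mean stronger disruption of MEK5 binding to MEKK3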
Hits are given with their value; . = inactive; ? = inconclusive; / = no result given; [ ] = remark or other dose.

SMILES	PREPL inh	MEKK2 mut-MEK5	MEKK2 WT-MEK5	ATG4B inhibitor	MEKK3 PB1 HTS	UBC13 polyUb	MEKK2wt confirm	MEKK2mut-MEK5	MEKK3 confirm
CC1(OC(=O)CCc2ccccc2)C(=O)C=C2C=C(c3ccc(C#N)cc3)N(C3CC3)C=C2C1=O (stereo unspecified)	.	.	140	.	.	.	.	.	.
COc1ccc(CCN2CCCn3c2nc2c3c(=O)n(C)c(=O)n2C)cc1OC	/	.	.	.	.	.	/	/	/
Cc1ccc(NC(=O)CN2C(=O)NC3(CCCc4ccccc43)C2=O)c([N+](=O)[O-])c1 (stereo unspecified)	.	.	.	.	.	.	/	/	/
CN(C)c1cc[n+](CC(=O)c2ccc(Br)cc2)cc1	.	.	.	.	.	.	/	/	/
CCCC(C(=O)NC1CCCC1)N(Cc1ccc2c(c1)OCO2)C(=O)c1snc(C(N)=O)c1N (stereo unspecified)	.	.	.	.	.	.	/	/	/
CCOC(=O)c1sc(NC(=O)COC(=O)C(CCSC)NC(C)=O)nc1C (stereo unspecified)	.	.	.	.	61[inhibitor]	.	.	.	.
CCN1CCN(C(=S)Nc2ccc(Cl)c(Cl)c2)CC1	.	.	62[inhibitor]	.	64[inhibitor]	.	.	.	.
O=C(NCc1ccc2c(c1)OCO2)c1ccc(CS(=O)Cc2cccc(Cl)c2)o1 (stereo unspecified)	.	.	.	.	.	.	/	/	/
O=C1CCN(CCc2ccccc2)CCN1[C@H](CSc1ccccc1)Cc1ccccc1	.	.	.	.	.	.	/	/	/
CCN1/C(=C/c2ccc3cccc(C)c3[n+]2CC)Sc2ccccc21	60	.	40[inhibitor]	.	.	.	.	.	.
O=C(Cc1ccc(S(=O)(=O)N2CCOCC2)s1)NCCc1ccc(F)cc1	.	/	/	.	/	.	/	/	/
CN1CCN(C(=O)/C(=C\c2cccs2)NC(=O)c2ccco2)CC1	.	.	.	.	134	.	.	.	.
CC1CCN(c2nc(/C=C/c3ccccc3)nc3ccccc23)CC1	.	.	.	.	.	.	/	/	/
CC1(c2ccc3ccccc3c2)NC(=O)N(CC(=O)N2CCN(Cc3ccccc3)CC2)C1=O (stereo unspecified)	.	/	/	.	/	.	/	/	/
COc1ccc(N2CCN(CCNC(=O)Nc3ccc(C)c(Cl)c3)CC2)cc1	.	.	.	.	.	.	/	/	/
CCc1cc(C(=O)N(CC(C)C)c2c(N)n(Cc3ccccc3)c(=O)[nH]c2=O)sc1C	.	/	/	.	/	.	/	/	/
Cn1c(NCC(O)c2ccccc2)nc2c1c(=O)n(Cc1ccc(Cl)cc1)c(=O)n2C (stereo unspecified)	.	.	.	.	78.0[inhibitor]	.	.	.	.
COc1cccc(N2C(=O)CN(Cc3cc(OC)c(OC)c(OC)c3)C2=S)c1	.	.	.	.	.	.	/	/	/
O=C(On1c(-c2ccccc2)nc2ccccc2c1=O)c1ccco1	.	.	.	.	.	.	/	/	/
CCn1c(O)c(/C=C/C=C/C=Nc2ccccc2)sc1=S	.	.	59[inhibitor]	.	.	.	.	.	.
O=C(/C=C/N1CCN(Cc2ccccc2)CC1)C(F)(F)F	.	.	.	.	62[inhibitor]	.	.	.	.
CS(=O)(=O)N1CCC(Oc2ccccc2C(=O)N2CCC[C@H]2CO)CC1	.	.	.	.	.	.	/	/	/
O=C(Nc1ccccc1)/C(=C\c1ccncc1)NC(=O)c1ccccc1	.	.	.	.	131	.	.	.	.
Cn1c(=O)[nH]c(=O)c2c1nc(SCCO)n2CC(O)COc1ccccc1 (stereo unspecified)	.	.	.	.	.	.	/	/	/
Cc1c(NC(=O)c2ccc3c(c2)OCO3)cccc1-c1nc2ccccc2o1	.	.	.	.	131.0	.	.	.	.
SMILES	PREPL inh	MEKK2 mut-MEK5	MEKK2 WT-MEK5	ATG4B inhibitor	MEKK3 PB1 HTS	UBC13 polyUb	MEKK2wt confirm	MEKK2mut-MEK5	MEKK3 confirm
CCNc1ccc(C(=O)OCC)cc1NC(=O)c1cccc(N(C)C)c1	.	.	.	.	.	.	/	/	/
Cc1cccc(C)c1OCc1cc(C(=O)N2CCN(c3ccc(F)cc3)CC2)no1	.	.	.	.	.	.	/	/	/
Cc1ccc(CNC(=O)CS(=O)(=O)c2cn(CC(=O)N3CCOCC3)c3ccccc23)cc1	.	.	.	.	.	.	/	/	/
COc1cc(/C=N/NC(=O)COc2cc(C)cc(C)c2)ccc1OS(=O)(=O)c1ccc(C)cc1	.	.	.	.	135	.	.	.	.
CN1CCN(c2cc3c(c4c2[nH]c2ccccc24)C(=O)CC(C)(C)C3)CC1	.	36	159	.	.	.	.	.	.
O=C(Nc1ccc(O)cc1)/C(=C\c1ccncc1)NC(=O)c1ccccc1	.	.	.	.	.	.	/	/	/
COc1cc(C2CC(=O)Oc3c(C(CCN4CCN(c5ccccc5)CC4)c4ccc(N(C)C)cc4)c(OC)cc(OC)c32)cc(OC)c1OC (stereo unspecified)	.	.	.	.	.	.	/	/	/
CN(C)CCNC(=O)c1sc2nc(-c3ccccc3)cc(C(F)(F)F)c2c1N	.	.	158.0	.	.	.	.	.	.
CCc1ccc(NC(=O)NCc2cccnc2)cc1	.	.	.	.	.	.	/	/	/
CCC(=O)N(C)CCc1cc2c(c(OC)c1/C=N/Nc1ccc(C(=O)O)cc1)OCO2	.	.	.	.	132	.	.	.	.
COc1ccccc1NC(=O)NCCCl	.	.	1.0[inhibitor]	.	5.0[inhibitor]	.	.	.	.
CCCn1c(C)cc(C(=O)COC(=O)c2ccc[nH]c2=O)c1C	.	.	.	.	130	.	.	.	.
N=c1oc2ccccc2cc1-c1nc(-c2ccc(Cl)cc2)cs1	.	.	.	.	128	.	.	.	.
CN1C/C(=C\c2ccc(N3CCOCC3)cc2)C(=O)/C(=C/c2ccc(N3CCOCC3)cc2)C1	.	.	.	.	.	.	/	/	/
COc1cccc(CC2(CO)CCCN(Cc3cc4ccccc4[nH]3)C2)c1 (stereo unspecified)	.	.	148.0	.	.	.	.	.	.
CCn1ncc(CN2CCCC(C(=O)Nc3cccc(-c4cc5ccccc5[nH]4)c3)C2)c1C (stereo unspecified)	.	24.0	161.0	.	.	.	.	.	.
Cc1ccc(NC(=O)c2cc(S(=O)(=O)NCCC3=CCCCC3)ccc2F)cc1	.	.	.	.	128	.	.	.	.
O=C(/C=C/c1ccccc1)NC(NC(=S)Nc1ccc(Cl)cc1)C(Cl)(Cl)Cl (stereo unspecified)	.	.	.	.	.	.	/	/	/
O=C(NN(Cc1ccccc1)Cc1ccccc1)c1ccccc1	/	/	/	.	/	/	/	/	/
Cc1ccc(C)c(-n2c(SCC(=O)Nc3nnc(C)s3)nnc2-c2ccoc2C)c1	.	.	2.0[inhibitor]	.	2.0[inhibitor]	.	.	.	.
COc1ccc(-n2nc3c(N4CCC(C(=O)NCc5cccc(C)c5)CC4)nnc(C)c3c2C)cc1	.	.	.	.	.	.	/	/	/
CCOC(=O)c1cnc2cc(C)nn2c1-c1ccccc1	.	.	.	.	.	.	/	/	/
O=C(C1CCCCN1S(=O)(=O)c1ccccc1[N+](=O)[O-])N1CCCCC1 (stereo unspecified)	.	.	.	.	74[inhibitor]	.	.	.	.
O=C(CC(Nc1ccccc1Cl)C(=O)O)c1ccccc1 (stereo unspecified)	.	.	.	.	130	.	.	.	.
CCSc1nnc(N)s1	.	.	.	.	.	.	/	/	/
